The list is not random: actives were taken first. Their share in the collection is about 8%.
RORgamma inh: blocks mouse ROR gamma transcriptional activity; Potency, µM (doses to about 53.6 µM), without a hit: at the top dose activity change, negative = inhibition, hits mostly inhibitors; Drosophila S2 Gal4-RORgamma UAS-luciferase reporter, 20 h; P51450; AID 2551; 5.4% of 310,000 active; note: potency is the fitted concentration of half-maximal effect; nearly all actives have a fitted effect of over 60% in size
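ROR gamma transcriptional activity was tracked as Gal4-UAS luciferase output in stably transfected Drosophila Schneider cells, with compound added 1 hr before 700 uM copper sulfate induction and a 20 hr ambient-temperature incubation.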
Coupling enz: coupling enzyme interference in Giardia aldolase counter-screen; 0.67% of 290,000 active; coupling enzyme system counterscreen, AmpLite Red fluorescence; activity change, negative = inhibition, % at 58.2 µM, hits read low; AID 2472; in the data active = activity change below about -30%
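First, compound is pin-transferred into glyceraldehyde-3-phosphate coupling-enzyme reagent at 57.5 uM final and held 10 min at RT. Next, substrate, coupling system and AmpLite Red are added. After 20 min RT, fluorescence (525/598 nm) is read.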
Gal4-VP16 FLuc: counter-screen for ROR gamma inhibitors: Gal4-VP16 reporter. Drosophila S2 Gal4-VP16 UAS-luciferase, luminescence, 20 h. Potency, µM (top dose mostly 53.6 µM), inactives show top-dose activity, negative = inhibition, hits mostly inhibitors. 3.5% of 310,000 active. AID 2546;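 note: Gal4-VP16 expression switched on by copper sulfate through the metallothionein promoter; potency is the fitted concentration of half-maximal effect; nearly all actives have a fitted effect of over 50% in size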
TSHR antagonist: human thyrotropin receptor antagonism; P16473; TSHR-expressing cells, TSH-stimulated cAMP HTRF, 2 h; active compounds read low; activity change, negative = inhibition, % at 11.5 µM; 0.2% of 330,000 active; AID 504810;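 active = activity change below a set negative limit, meaning inhibition stronger than a set level, cut at about -70% in these data; inconclusive = activity change between two set negative limits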
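Freshly harvested TSHR cells receive pin-tooled compound, then EC80 TSH at 4nM final. After 2 hours at 37 deg C, antibody in lysis buffer and cAMP-d2 are added; 30 minutes at ambient temperature precede the HTRF read.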
ELG1 repair inh: blocks ELG1-dependent DNA repair in HEK293T cells. HEK293T ELG1-luciferase reporter, luminescence, 16 h; DNA damage induced by 5-fluorouridine. Potency, µM (doses to about 46.1 µM), for inactives: top-dose activity change, negative = inhibition, usual class: inhibitors. 2.3% of 330,000 active; note: potency is the fitted concentration of half-maximal effect; nearly all actives have a fitted effect of over 55% in size
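Luminescence from the luciferase reporter, measured 30 min after ONE-Glo reagent at room temperature, was the read-out. Beforehand, 2,000 cells per well were exposed for 16 hr at 37 °C to 5-fluorouridine together with compound or vehicle.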
Starred values were filed as active, the others as inactive. Unless noted, calls come from the whole dose curve; as a rule, active = well fitted curve in the direction sought with a large enough effect; inconclusive = small, poorly fitted or top-dose-only effect, or another doubt; inactive = no such curve, though single readings can be large; an effect the other way counts as inactive or inconclusive. % is set by controls: 0 for no effect and ±100 for the full control effect.

How did Cc1cccc(C(=O)NC(=S)NCc2cccnc2)c1 do in these assays?
RORgamma inh: 16µM*; Coupling enz: 1; Gal4-VP16 FLuc: inconclusive; TSHR antagonist: 5; ELG1 repair inh: -4%

How did COc1ccc(C(=O)NCC(=O)N/N=C/c2ccco2)cc1OC do in these assays?
RORgamma inh: 3%; Coupling enz: 0; Gal4-VP16 FLuc: 9%; TSHR antagonist: 40; ELG1 repair inh: 21%

How did O=C(/C=C/Nc1ccccc1F)c1ccc(Br)cc1 do in these assays?
RORgamma inh: 10µM*; Coupling enz: 0; Gal4-VP16 FLuc: inconclusive; TSHR antagonist: -8; ELG1 repair inh: inconclusive

How did CN(CC(=O)Nc1ccc(S(=O)(=O)N2CCCC2)cc1)Cc1ccc(Cl)cc1Cl do in these assays?
RORgamma inh: 0%; Coupling enz: 3; Gal4-VP16 FLuc: -16%; TSHR antagonist: -9; ELG1 repair inh: inconclusive

What do the screens show for `CCN(C(=O)CN1C(=O)/C(=C/c2ccccc2F)SC1=S)C1CCS(=O)(=O)C1` (stereo unspecified)?
RORgamma inh: 10µM*; Gal4-VP16 FLuc: -10%; TSHR antagonist: -1; ELG1 repair inh: -23%

How did COc1ccc(-n2c(=O)c(CCc3ccccc3)nc3cnc(N4CCOCC4)nc32)cc1 do in these assays?
RORgamma inh: -11%; Coupling enz: 2; Gal4-VP16 FLuc: -5%

Results for Cc1cc(C)nc(Sc2nc(Cl)nc(N(c3ccccc3)c3ccccc3)n2)n1 ?
RORgamma inh: 11µM*; Coupling enz: 4; Gal4-VP16 FLuc: inconclusive; TSHR antagonist: 50; ELG1 repair inh: inconclusive

What do the screens show for `Cc1nc(Nc2ncc(C(=O)Nc3c(C)cccc3Cl)s2)cc(N2CCN(CCO)CC2)n1`?
RORgamma inh: 15%; Gal4-VP16 FLuc: -3%

Results for Cc1ccc(NC2=C/C(=N/S(=O)(=O)c3cccs3)c3ccccc3C2=O)cc1 ?
RORgamma inh: 10µM*; Coupling enz: -42*; Gal4-VP16 FLuc: 6.3µM*; TSHR antagonist: -2; ELG1 repair inh: inconclusive

Results for CCCOc1nc2c(c(=O)n(C)c(=O)n2C)n1Cc1cccc2ccccc12 ?
RORgamma inh: 30%; Coupling enz: 0; Gal4-VP16 FLuc: inconclusive; TSHR antagonist: -19; ELG1 repair inh: 16µM*

What do the screens show for `Cc1nc(C(=O)NNC(=O)c2ccccc2Cl)c(C(F)(F)F)o1`?
RORgamma inh: inconclusive; Coupling enz: -2; Gal4-VP16 FLuc: -15%; TSHR antagonist: -2; ELG1 repair inh: -15%

What do the screens show for `Cc1oc(-c2cccc(C(F)(F)F)c2)nc1CN1CCOCC1`?
RORgamma inh: 0.79µM*; Coupling enz: 0; Gal4-VP16 FLuc: 5µM*; TSHR antagonist: -8; ELG1 repair inh: inconclusive

What do the screens show for `Oc1c(Cl)cc(Cl)cc1C=Nc1ccc2c(c1)OCCO2`?
RORgamma inh: 14µM*; Coupling enz: -1; Gal4-VP16 FLuc: -20%; TSHR antagonist: -9; ELG1 repair inh: inconclusive

What do the screens show for `COc1ccccc1N1CCN(c2nccc(C)n2)CC1`?
RORgamma inh: -5%; Coupling enz: -2; Gal4-VP16 FLuc: -9%; TSHR antagonist: -3; ELG1 repair inh: 13%

What do the screens show for `C/C(=N\NS(=O)(=O)c1c(C)cc(C)cc1C)c1ccncc1`?
RORgamma inh: 12%; Gal4-VP16 FLuc: 2%; TSHR antagonist: -9; ELG1 repair inh: -11%

Results for Cc1ccc(-c2noc(CCC(=O)NCCCN3CCN(c4cccc(Cl)c4)CC3)n2)cc1 ?
RORgamma inh: 4µM*; Coupling enz: -10; Gal4-VP16 FLuc: 14µM*; TSHR antagonist: -9; ELG1 repair inh: inconclusive

Results for O=C(c1cccc(F)c1)N1CCC2(CCN(Cc3cc(C(F)(F)F)cc(C(F)(F)F)c3)CC2)CC1 ?
RORgamma inh: 0%; Coupling enz: -2; Gal4-VP16 FLuc: -9%

What do the screens show for `O=C(Nc1ccccc1N1CCOCC1)c1ccc(F)c(S(=O)(=O)N2CCOCC2)c1`?
TSHR antagonist: -4; ELG1 repair inh: -8%

How did S=C(NCc1ccc(Cl)cc1)NC1CCN(Cc2ccccc2)CC1 do in these assays?
RORgamma inh: inconclusive; Coupling enz: -1; Gal4-VP16 FLuc: inconclusive; TSHR antagonist: -2; ELG1 repair inh: 18µM*

Source: PubChem BioAssay (National Center for Advancing Translational Sciences (NCATS))
